In PubChem BioAssay (Tox21):
Records with an inconclusive call do not appear. Active and inactive are the calls of the source. Unless noted, calls come from the whole dose curve; as a rule, active = well fitted curve in the direction sought with a large enough effect in the repeat runs; inconclusive = weak or mixed curves; inactive = no such curve, though single readings can be large; an effect the other way counts as inactive or inconclusive.

Tests used:
[1] = qHTS assay to identify small molecule agonists of the constitutive androstane receptor (CAR) signaling pathway - cell viability counter screen (AID 1224836); note: nearly all actives have a fitted effect of over 45% in size; note: potency is the fitted concentration of half-maximal effect
Summary of the method: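 Cell viability multiplexed with the CAR agonist screen: CellTiter-Fluor fluorescence after 23 hr at 37 C. HepG2-CYP2B6-hCAR cells got compounds at 15 concentrations with PK11195 at 0.75 uM final.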

[2] = biological target: Nuclear receptor subfamily 1 group I member 3 (Homo sapiens) (UniProt Q14994); assay: qHTS assay to identify small molecule antagonists of the constitutive androstane receptor (CAR) signaling pathway (AID 1224838);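 note: HepG2 cells stably expressing hCAR with CYP2B6 luciferase reporter stimulated by CITCO; nearly all actives have a fitted effect of over 40% in size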; note: potency is the fitted concentration of half-maximal effect
Nuclear receptor subfamily 1 group I member 3 (Homo sapiens), sequence (Q14994 whole entry, looked up): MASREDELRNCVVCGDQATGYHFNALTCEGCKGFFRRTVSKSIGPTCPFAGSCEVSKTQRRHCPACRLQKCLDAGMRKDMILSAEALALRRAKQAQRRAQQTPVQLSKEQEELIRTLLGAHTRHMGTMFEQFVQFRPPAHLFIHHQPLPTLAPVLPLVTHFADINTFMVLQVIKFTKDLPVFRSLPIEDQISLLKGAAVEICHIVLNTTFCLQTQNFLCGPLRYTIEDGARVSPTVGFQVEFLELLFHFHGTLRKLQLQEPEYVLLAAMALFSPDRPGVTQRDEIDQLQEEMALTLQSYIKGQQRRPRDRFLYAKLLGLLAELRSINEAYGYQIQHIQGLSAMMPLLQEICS
Summary of the method: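 Cell line: HepG2 double-stable for hCAR and CYP2B6-2.2kb reporter. Agonist: CITCO, 50 nM final. Compounds: 15 concentrations, 24 h, 37 C. Detection: ONE-Glo luminescence.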

[3] = biological target: Nuclear receptor subfamily 1 group I member 3 (Homo sapiens) (UniProt Q14994); assay: qHTS assay to identify small molecule agonists of the constitutive androstane receptor (CAR) signaling pathway (AID 1224839);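 note: HepG2 cells stably carrying human CAR and a CYP2B6 luciferase reporter; nearly all actives have a fitted effect of over 15% in size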
Summary of the method: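 Luminescent ONE-Glo read-out after 24 hr, 37 C exposure of double-stable HepG2-CYP2B6-hCAR reporter cells to a 15-point compound series, in the presence of 0.75 uM PK11195 (final).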

[4] = qHTS assay to identify small molecule antagonists of the estrogen related receptor signaling pathway with the pleiotropic PPARgamma coactivator (PGC) from Tox21 10K library - cell viability counter screen (AID 1224840; active = well fitted cell-killing curve with a large enough effect in the repeat runs, not every such curve was filed as active; note: nearly all actives have a fitted effect of over 40% in size)
Summary of the method: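 Following seeding of 2,000 PGC/ERR cells/well and 6 hours' incubation, test compounds were delivered in DMSO. The plates then sat 17.5 hours at 37 C before a fluorogenic live-cell protease reagent (CellTiter-Fluor) was read after 30 min.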

[5] = qHTS assay to identify small molecule antagonists of the estrogen related receptor signaling pathway with the pleiotropic PPARgamma coactivator (PGC) from Tox21 10K library (AID 1224841; call rule not given here; note: actives are mostly falling curves and most rising ones were filed inactive; nearly all actives have a fitted effect of over 50% in size; note: potency is the fitted concentration of half-maximal effect)
Summary of the method: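 qHTS antagonist format: PGC/ERR cells, 2k/well, compound in DMSO by pin transfer after 6 h attachment, 18 h treatment at 37 C, One-Glo luminescence read at 30 min.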

[6] = biological target: Thyrotropin receptor (Homo sapiens) (UniProt P16473); assay: qHTS assay to identify small molecule agonists of the thyroid stimulating hormone receptor (TSHR) signaling pathway (AID 1224843; calls by dose curve; note: nearly all actives have a fitted effect of over 45% in size)
Thyrotropin receptor (Homo sapiens), sequence (P16473 whole entry, looked up): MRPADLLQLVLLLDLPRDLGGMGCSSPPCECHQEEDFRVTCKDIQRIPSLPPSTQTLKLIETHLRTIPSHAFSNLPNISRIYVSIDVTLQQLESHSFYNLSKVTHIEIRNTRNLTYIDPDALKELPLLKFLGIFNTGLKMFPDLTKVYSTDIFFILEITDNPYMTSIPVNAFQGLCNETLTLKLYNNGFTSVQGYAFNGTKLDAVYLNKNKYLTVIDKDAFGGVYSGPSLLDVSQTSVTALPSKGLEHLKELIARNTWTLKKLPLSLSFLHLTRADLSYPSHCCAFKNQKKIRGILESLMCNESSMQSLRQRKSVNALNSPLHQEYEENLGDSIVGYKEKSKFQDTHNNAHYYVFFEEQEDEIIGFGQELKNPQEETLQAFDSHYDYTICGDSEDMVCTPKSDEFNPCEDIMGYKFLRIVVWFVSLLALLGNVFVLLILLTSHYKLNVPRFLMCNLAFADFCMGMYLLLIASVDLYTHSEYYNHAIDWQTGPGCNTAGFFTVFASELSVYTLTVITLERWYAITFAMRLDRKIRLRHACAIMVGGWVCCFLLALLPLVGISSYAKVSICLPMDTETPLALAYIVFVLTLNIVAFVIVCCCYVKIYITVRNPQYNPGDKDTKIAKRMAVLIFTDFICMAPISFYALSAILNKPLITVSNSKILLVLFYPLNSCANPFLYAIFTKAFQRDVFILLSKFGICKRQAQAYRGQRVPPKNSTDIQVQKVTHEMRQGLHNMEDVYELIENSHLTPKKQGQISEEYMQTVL
Summary of the method: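 Screening of the Tox21 10K collection used HEK293 cells engineered with TSHR at 800 cells per well. After a 30-min room-temperature compound exposure, HTRF cAMP reagents were added and fluorescence recorded 1 h later.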

[7] = qHTS assay to identify small molecule agonists of the hypoxia (HIF-1) signaling pathway - cell viability counter screen (AID 1224844; calls by dose curve; note: nearly all actives have a fitted effect of over 50% in size)
Summary of the method: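 Cells (HRE-bla ME-180, 2,000 per well) sat 5 hrs at 37C, got compound for 17 hrs, were read for CCF4-AM FRET, and were finally lysed with CellTiter-Glo for a 30 min room-temperature luminescence read.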

[8] = qHTS assay to identify small molecule agonists of H2AX (AID 1224845; active = well fitted activation curve with a large enough effect in the signal ratio in the repeat runs, not every such curve was filed as active; the % refers to the signal ratio)
Summary of the method: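 Phospho-H2AX Ser139 measured by HTRF (ex 320 nm; em 665 and 620 nm) after 24 hr antibody incubation. Compounds, 15 concentrations, 0.76% DMSO, were applied to CHO-K1 cells for 3hr at 37C before lysis.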

[9] = qHTS assay to identify small molecule agonists of H2AX - cell viability counter screen (AID 1224847; calls by dose curve;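 note: wild-type CHO-K1 cells; top concentration of the series differs between compounds; nearly all actives have a fitted effect of over 30% in size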)
Summary of the method: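 Counter-screen for viability: CellTiter-Glo ATP luminescence read after 3 h compound treatment (15-point titration, 0.76% DMSO final) of CHO-K1 cells at 37C, with 30 min room-temperature reagent incubation.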

[10] = qHTS assay to identify small molecule antagonists of the estrogen related receptor (ERR) signaling pathway from Tox21 library (AID 1224848); note: nearly all actives have a fitted effect of over 50% in size
Summary of the method: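 Antagonist-mode screen of the Tox21 10K library in an NTP-provided ERR reporter cell line; 18 h compound exposure at 37 C, luminescence measured with ONE-Glo.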

[11] = qHTS assay to identify small molecule agonists of the estrogen related receptor (ERR) signaling pathway from Tox21 library (AID 1224849; calls by dose curve; note: nearly all actives have a fitted effect of over 15% in size); conditions: ERR reporter cell line, ONE-Glo luciferase, 18 h
Summary of the method: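 Screening used an NTP-provided ERR luciferase cell line. Compounds in DMSO were added 6 h after seeding and left 18 h at 37 C before a 30 min ONE-Glo step and luminescence reading.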

[12] = qHTS RealTime-Glo MT Cell Viability Assay in HepG2 cells - 24 hour (AID 1224867); note: nearly all actives have a fitted effect of over 50% in size
Summary of the method: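 Viability was tracked continuously by NanoLuc luminescence from prosubstrate reduced by living HepG2 cells, at successive time points over 40 h of compound exposure. Cells with reagent were preincubated 5 h at 37 °C before compound addition.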

[13] = qHTS RealTime-Glo MT Cell Viability Assay in HEK293 cells - 32 hour (AID 1224868); note: nearly all actives have a fitted effect of over 50% in size; note: potency is the fitted concentration of half-maximal effect
Summary of the method: (§1)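 Viability tracked continuously by luminescence as live cells reduce a prosubstrate for NanoLuc; HEK293 cells preincubated 5 h, compound-treated at 37 C, and read at 0, 8, 16, 24, 32 and 40 h.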

[14] = A CellTox Green Cytotoxicity Assay to monitor cytotoxicity in HEK293 cells - 0 hour (AID 1224869); note: nearly all actives have a fitted effect of over 50% in size
Summary of the method: (§2)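 Fluorescence intensity, read at 0, 8, 16, 24, 32 and 40 h of compound treatment, reflected dye binding to DNA of dead HEK293 cells; compounds (23 nL, DMSO) were added 5 h after plating cells with reagent.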

[15] = A CellTox Green Cytotoxicity Assay to monitor cytotoxicity in HEK293 cells - 40 hour (AID 1224871); note: nearly all actives have a fitted effect of over 45% in size
Summary of the method: as §2

[16] = qHTS RealTime-Glo MT Cell Viability Assay in HepG2 cells - 40 hour (AID 1224870); note: nearly all actives have a fitted effect of over 50% in size
Summary of the method: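 Real-time viability: cells seeded at 600 per well together with NanoLuc and cell-permeant prosubstrate, compounds added after 5 h incubation. Luminescence tracked at 0, 8, 16, 24, 32 and 40 h of exposure.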

[17] = qHTS RealTime-Glo MT Cell Viability Assay in HEK293 cells - 16 hour (AID 1224872); note: nearly all actives have a fitted effect of over 50% in size; note: potency is the fitted concentration of half-maximal effect
Summary of the method: as §1

[18] = qHTS assay to identify small molecule agonists of the estrogen related receptor signaling pathway with the pleiotropic PPARgamma coactivator (PGC) from Tox21 10K library (AID 1224842); note: nearly all actives have a fitted effect of over 15% in size; note: potency is the fitted concentration of half-maximal effect
Summary of the method: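 Luminescence from One-Glo (30 min, room temperature) measured after PGC/ERR cells had 18 h at 37 C with pinned compound (23 nL in DMSO). Cells had been seeded at 2,000 per well and pre-incubated 6 h.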

[19] = qHTS assay to identify small molecule agonists of the hypoxia (HIF-1) signaling pathway (AID 1224846; active = well fitted activation curve with a large enough effect in the signal ratio in the repeat runs, not every such curve was filed as active; the % refers to the signal ratio)
Summary of the method: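 A low-serum medium (0.5% dialyzed FBS) holding 2,000 HRE-bla ME-180 cells per well is preincubated for 5 hrs, dosed with compounds by pintool, and kept a further 17 hrs at 37C, 5% CO2 before CCF4-AM FRET detection of beta-lactamase.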

[20] = qHTS assay to identify small molecule antagonists of the constitutive androstane receptor (CAR) signaling pathway - cell viability counter screen (AID 1224837); note: nearly all actives have a fitted effect of over 45% in size
Summary of the method: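 Counter screen run in HepG2-CYP2B6-hCAR cells: 4 hr settle, compound titration (15 concentrations) with 50 nM CITCO, 23 hr at 37 C/5% CO2, CellTiter-Fluor fluorescence.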
% is set by controls: 0 for no effect and ±100 for the full control effect.

Cc1cc(-n2nc3ccc(Cl)cc3n2)c(O)c(C(C)(C)C)c1
inactive: Potency [1] | Potency [2] | Potency [3] | Potency [4] | Potency [5] | Potency [6] | Potency [7] | Potency [8] | Potency [9] | Potency [10] | activity change, positive = activation ([11]; at 42.5 µM (top of the series)) 2.34% | Potency [12] | Potency [13] | Potency [14] | Potency [15]

CCCc1ccc(OCC(=O)N2CCN(C(=O)COc3ccc(CCC)cc3OC)CC2)c(OC)c1
inactive: Potency [1] | Potency [2] | Potency [3] | Potency [6] | Potency [8] | Potency [9] | activity change, positive = activation ([11]; at 42.5 µM (top of the series)) -21.5% | Potency [14] | Potency [16]
active: Potency [5] 16.8 µM | Potency [13] 8.49 µM | Potency [17] 9.52 µM

Cc1nc(-c2ccc(Cl)cc2)oc1COC(C)(C)C(=O)O
inactive: Potency [1] | Potency [2] | Potency [3] | Potency [4] | Potency [5] | Potency [18] | Potency [6] | Potency [7] | Potency [8] | Potency [19] | Potency [9] | Potency [10] | activity change, positive = activation ([11]; at 42.5 µM (top of the series)) 0.637% | Potency [12] | Potency [13] | Potency [14] | Potency [16] | Potency [15] | Potency [17]

Cc1nc2n(c(=O)c1CCN1CCC(c3noc4cc(F)ccc34)CC1)CCCC2
active: Potency [13] 3.79 µM
inactive: Potency [1] | Potency [20] | Potency [4] | Potency [6] | Potency [7] | Potency [8] | Potency [9] | Potency [12] | Potency [14] | Potency [16] | Potency [15]

CC(CCc1ccccc1)NCC(O)c1ccc(O)c(C(N)=O)c1 (centres undefined)
inactive: Potency [2] | Potency [3] | Potency [4] | Potency [7] | Potency [8] | Potency [9] | Potency [12] | Potency [13] | Potency [15] | Potency [17]
active: Potency [1] 30.6 µM

COc1c(C)c2c(c(O)c1C/C=C(\C)CCC(=O)OCCN1CCOCC1)C(=O)OC2
inactive: Potency [1] | Potency [3] | Potency [4] | Potency [5] | Potency [6] | Potency [19] | Potency [9] | Potency [10] | activity change, positive = activation ([11]; at 42.5 µM (top of the series)) -23.6% | Potency [12] | Potency [13] | Potency [16] | Potency [15] | Potency [17]
active: Potency [2] 1.06 µM | Potency [18] 0.237 µM

O=C(/C=C/c1ccccc1)OC/C=C/c1ccccc1
inactive: Potency [1] | Potency [2] | Potency [4] | Potency [5] | Potency [18] | Potency [7] | Potency [8] | Potency [19] | Potency [9] | Potency [10] | activity change, positive = activation ([11]; at 92.4 µM (top of the series)) 3.92% | Potency [13] | Potency [14] | Potency [15] | Potency [17]

ClCCl
inactive: Potency [1] | Potency [2] | Potency [3] | Potency [4] | Potency [7] | Potency [8] | Potency [19] | Potency [9] | Potency [12] | Potency [13] | Potency [14] | Potency [15] | Potency [17]

O=c1[nH]c(=O)n([C@H]2C[C@H](O)[C@@H](CO)O2)cc1F
inactive: Potency [1] | Potency [20] | Potency [4] | Potency [6] | Potency [7] | Potency [12] | Potency [14] | Potency [15] | Potency [17]

CCCCCCCCCCCC(=O)OCC(C)OC(=O)CCCCC(=O)O (centres undefined)
inactive: Potency [1] | Potency [2] | Potency [3] | Potency [4] | Potency [18] | Potency [6] | Potency [7] | Potency [8] | Potency [9] | Potency [10] | activity change, positive = activation ([11]; at 42.5 µM (top of the series)) -2.88% | Potency [12] | Potency [13] | Potency [14] | Potency [16] | Potency [15] | Potency [17]

CCn1c2ccccc2c2cc([N+](=O)[O-])ccc21
inactive: Potency [1] | Potency [20] | Potency [4] | Potency [7] | Potency [12] | Potency [16] | Potency [15]

CC(C)OC(=O)C(O)(CC(=O)O)CC(=O)O
inactive: Potency [1] | Potency [2] | Potency [4] | Potency [5] | Potency [6] | Potency [7] | Potency [8] | Potency [19] | Potency [9] | Potency [10] | activity change, positive = activation ([11]; at 92.4 µM (top of the series)) 4.45% | Potency [12] | Potency [13] | Potency [14] | Potency [16] | Potency [15] | Potency [17]

C=Cc1ccccc1C=C
inactive: Potency [1] | Potency [20] | Potency [4] | Potency [6] | Potency [7] | Potency [8] | Potency [19] | Potency [9] | Potency [13] | Potency [16] | Potency [15] | Potency [17]

CC(C)NC[C@@H](O)COc1ccc(CC(N)=O)cc1
inactive: Potency [1] | Potency [20] | Potency [4] | Potency [6] | Potency [7] | Potency [9] | Potency [12] | Potency [13] | Potency [14] | Potency [16] | Potency [15]

CCCCOC(=O)CC
inactive: Potency [1] | Potency [2] | Potency [3] | Potency [4] | Potency [6] | Potency [7] | Potency [8] | Potency [19] | Potency [9] | Potency [12] | Potency [13] | Potency [14] | Potency [15] | Potency [17]

COC(C)=O
inactive: Potency [1] | Potency [2] | Potency [3] | Potency [4] | Potency [7] | Potency [8] | Potency [19] | Potency [9] | Potency [12] | Potency [13] | Potency [14] | Potency [16] | Potency [15] | Potency [17]
